Measured values from PubChem BioAssay (Tox21).
Results filed as inconclusive are left out. Active and inactive are the calls of the source. Unless noted, calls come from the whole dose curve; as a rule, active = well fitted curve in the direction sought with a large enough effect in the repeat runs; inconclusive = weak or mixed curves; inactive = no such curve, though single readings can be large; an effect the other way counts as inactive or inconclusive.

What was measured:
[1] = qHTS assay to identify small molecule antagonists of the glucocorticoid receptor (GR) signaling pathway - cell viability counter screen (AID 720693); note: nearly all actives have a fitted effect of over 55% in size
[2] = qHTS assay for identifying genotoxic compounds that show differential cytotoxicity against isogenic chicken DT40 cell lines with known DNA damage response pathways - Rad54/Ku70 mutant cell line (AID 743015); note: nearly all actives have a fitted effect of over 60% in size; note: potency is the fitted concentration of half-maximal effect
[3] = target: Androgen receptor (Homo sapiens) (UniProt P10275); assay: qHTS assay to identify small molecule agonists of the androgen receptor (AR) signaling pathway (AID 743036; active = well fitted activation curve with a large enough effect in the signal ratio in the repeat runs, with a control signal flat, not every such curve was filed as active; the % refers to the signal ratio)
Method in brief: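 In this Tox21 qHTS, 2,000 HEK293 AR-bla cells per well were incubated with compounds for 16 h at 37C and 5% CO2. Fluorescence intensity was recorded 2 h after adding LiveBLAzer B/G FRET substrate at room temperature.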

[4] = target: Androgen receptor (Homo sapiens) (UniProt P10275); assay: qHTS assay to identify small molecule agonists of the androgen receptor (AR) signaling pathway using the MDA cell line (AID 743040; note: nearly all actives have a fitted effect of over 20% in size)
Method in brief: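 Testing was done with the MDA-kb2 AR-luc line, a human breast carcinoma stably transfected with MMTV-luciferase containing AR and GR response elements. Cells were exposed 16 h at 37C before ONE-Glo luminescence detection.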

[5] = qHTS assay to identify small molecule antagonists of the androgen receptor (AR) signaling pathway using the MDA cell line - cell viability counter screen (AID 743041; note: nearly all actives have a fitted effect of over 45% in size)
Method in brief: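 Compound exposure lasted 16 h at 37C in MDA-kb2 AR-luc cells stimulated with R1881. Protease-based CellTiter-Fluor reagent was applied for the final 30 min and fluorescence measured.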

[6] = target: Androgen receptor (Homo sapiens) (UniProt P10275); assay: qHTS assay to identify small molecule antagonists of the androgen receptor (AR) signaling pathway using the MDA cell line (AID 743042; note: nearly all actives have a fitted effect of over 55% in size)
Method in brief: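 MDA-kb2 breast carcinoma cells carrying MMTV-luciferase (AR/GR responsive) were co-treated with compounds and the agonist R1881 for 16 h at 37C. Inhibition read as ONE-Glo luminescence; CellTiter-Fluor fluorescence measured in parallel for cytotoxicity.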

[7] = qHTS assay to identify small molecule antagonists of the thyroid receptor (TR) signaling pathway - cell viability counter screen (AID 743064); note: nearly all actives have a fitted effect of over 50% in size
Method in brief: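 Counter screen for cytotoxicity: compound plus T3 (1 nM final) on GH3.TRE-Luc cells, 23.5 h at 37 °C, then fluorescence viability readout with CellTiter-Fluor.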

[8] = qHTS assay to identify small molecule antagonists of the thyroid receptor (TR) signaling pathway (AID 743065); note: series mostly up to about 70 µM; nearly all actives have a fitted effect of over 55% in size
Method in brief: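 GH3.TRE-Luc rat pituitary cells (two TREs driving luciferase) were dosed with compound, then stimulated with 1 nM T3 (final) for 23.5 h at 37 C. ONE-Glo luminescence was the read-out, with CellTiter-Fluor fluorescence as the cytotoxicity counter-screen.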

[9] = system: thyroid hormone receptor (rat, GH3 cells); assay: qHTS assay to identify small molecule agonists of the thyroid receptor (TR) signaling pathway (AID 743066; calls by dose curve)
[10] = qHTS assay to identify small molecule antagonists of the estrogen receptor alpha (ER-alpha) signaling pathway - cell viability counter screen (AID 743074; calls by dose curve; note: nearly all actives have a fitted effect of over 45% in size)
[11] = qHTS assay to identify small molecule antagonists of the estrogen receptor alpha (ER-alpha) signaling pathway using the BG1 cell line - cell viability counter screen (AID 743081);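 note: compound given together with 17beta-estradiol as the ER stimulus; series mostly up to about 70 µM; nearly all actives have a fitted effect of over 45% in size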
[12] = target: Estrogen receptor (Homo sapiens) (UniProt P03372); assay: qHTS assay to identify small molecule antagonists of the estrogen receptor alpha (ER-alpha) signaling pathway (AID 743069; active = well fitted curve in the direction sought with a large enough effect in the signal ratio in the repeat runs, not every such curve was filed as active; the % refers to the signal ratio)
Method in brief: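 In this cell-based reporter format, GripTite HEK293 cells harbouring ER-alpha-UAS-bla were grown overnight with 2% charcoal-stripped FBS, dosed with DMSO-dissolved compounds, then challenged with 17beta-estradiol. After 18 hr at 37C, beta-lactamase activity was detected by FRET fluorescence.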

[13] = target: Estrogen receptor (Homo sapiens) (UniProt P03372); assay: qHTS assay to identify small molecule agonists of the estrogen receptor alpha (ER-alpha) signaling pathway (AID 743075; calls by dose curve)
[14] = target: Estrogen receptor (Homo sapiens) (UniProt P03372); assay: qHTS assay to identify small molecule agonists of the estrogen receptor alpha (ER-alpha) signaling pathway using the BG1 cell line (AID 743079); note: nearly all actives have a fitted effect of over 20% in size; note: potency is the fitted concentration of half-maximal effect
[15] = qHTS assay to identify small molecule antagonists of the estrogen receptor alpha (ER-alpha) signaling pathway using the BG1 cell line (AID 743080; calls by dose curve;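 note: BG1 cells stimulated with 17beta-estradiol alongside compound; series mostly up to about 70 µM; nearly all actives have a fitted effect of over 25% in size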)
Method in brief: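 BG1-Luc-4E2 cells (endogenous full-length ER-alpha, 4xERE luciferase) hormone-starved 5 days in charcoal-stripped FBS, plated 4,000/well for 24 h, then compound plus 17beta-estradiol for 21.5 h at 37 C; ONE-Glo luminescence read.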

Aromatase (Homo sapiens) = Aromatase (Homo sapiens) (UniProt P11511); assay: qHTS assay to identify aromatase inhibitors (AID 743083); note: series mostly up to about 70 µM; nearly all actives have a fitted effect of over 55% in size
[16] = qHTS assay for identifying genotoxic compounds that show differential cytotoxicity against isogenic chicken DT40 cell lines with known DNA damage response pathways - Rev3 mutant cell line (AID 743014); note: nearly all actives have a fitted effect of over 55% in size
[17] = qHTS assay to identify small molecule antagonists of the androgen receptor (AR) signaling pathway - cell viability counter screen (AID 743033; note: nearly all actives have a fitted effect of over 45% in size)
[18] = qHTS assay for identifying genotoxic compounds that show differential cytotoxicity against isogenic chicken DT40 cell lines with known DNA damage response pathways - wild type cell line (AID 743012); note: nearly all actives have a fitted effect of over 60% in size
Method in brief: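 Viability by ATP luminescence (CellTiter-Glo, 30 min RT) after 40 h compound treatment at 37 C/5% CO2, using 300 parental DNA repair-proficient DT40 cells per well.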

[19] = target: Androgen receptor (Homo sapiens) (UniProt P10275); assay: qHTS assay to identify small molecule antagonists of the androgen receptor (AR) signaling pathway (AID 743035; active = well fitted inhibition curve with a large enough effect in the signal ratio in the repeat runs, not every such curve was filed as active; the % refers to the signal ratio)
Method in brief: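 Antagonist mode: AR-bla HEK293 cells co-treated with test compounds and agonist R1881 for 16 h at 37C, 5% CO2. Beta-lactamase activity read as FRET fluorescence after 2 h room-temperature substrate loading.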

Measured: Potency

Androgen receptor (Homo sapiens), sequence (P10275 whole entry, looked up): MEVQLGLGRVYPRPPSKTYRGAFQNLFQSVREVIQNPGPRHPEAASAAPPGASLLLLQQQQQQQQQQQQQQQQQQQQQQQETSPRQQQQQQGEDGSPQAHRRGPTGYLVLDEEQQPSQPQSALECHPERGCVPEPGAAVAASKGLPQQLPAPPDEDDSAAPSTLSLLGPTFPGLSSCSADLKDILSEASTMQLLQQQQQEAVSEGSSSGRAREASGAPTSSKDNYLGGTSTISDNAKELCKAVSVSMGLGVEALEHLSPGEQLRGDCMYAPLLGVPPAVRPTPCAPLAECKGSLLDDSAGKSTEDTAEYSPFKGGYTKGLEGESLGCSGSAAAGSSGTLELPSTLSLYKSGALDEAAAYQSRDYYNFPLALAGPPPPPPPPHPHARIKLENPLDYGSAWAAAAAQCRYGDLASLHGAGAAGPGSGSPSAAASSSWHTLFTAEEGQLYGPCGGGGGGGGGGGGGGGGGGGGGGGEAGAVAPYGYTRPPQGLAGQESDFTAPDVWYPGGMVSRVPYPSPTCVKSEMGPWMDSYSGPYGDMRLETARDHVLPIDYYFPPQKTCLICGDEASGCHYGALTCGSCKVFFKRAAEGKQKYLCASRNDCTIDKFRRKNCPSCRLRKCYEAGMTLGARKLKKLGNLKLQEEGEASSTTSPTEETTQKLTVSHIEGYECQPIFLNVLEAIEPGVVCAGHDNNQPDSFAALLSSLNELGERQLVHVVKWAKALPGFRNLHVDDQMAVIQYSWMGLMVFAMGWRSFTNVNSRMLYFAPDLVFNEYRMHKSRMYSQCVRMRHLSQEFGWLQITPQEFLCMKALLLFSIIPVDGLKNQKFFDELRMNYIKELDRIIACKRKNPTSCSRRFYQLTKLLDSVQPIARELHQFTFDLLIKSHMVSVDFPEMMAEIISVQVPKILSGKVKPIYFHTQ
Estrogen receptor (Homo sapiens), sequence (P03372 whole entry, looked up): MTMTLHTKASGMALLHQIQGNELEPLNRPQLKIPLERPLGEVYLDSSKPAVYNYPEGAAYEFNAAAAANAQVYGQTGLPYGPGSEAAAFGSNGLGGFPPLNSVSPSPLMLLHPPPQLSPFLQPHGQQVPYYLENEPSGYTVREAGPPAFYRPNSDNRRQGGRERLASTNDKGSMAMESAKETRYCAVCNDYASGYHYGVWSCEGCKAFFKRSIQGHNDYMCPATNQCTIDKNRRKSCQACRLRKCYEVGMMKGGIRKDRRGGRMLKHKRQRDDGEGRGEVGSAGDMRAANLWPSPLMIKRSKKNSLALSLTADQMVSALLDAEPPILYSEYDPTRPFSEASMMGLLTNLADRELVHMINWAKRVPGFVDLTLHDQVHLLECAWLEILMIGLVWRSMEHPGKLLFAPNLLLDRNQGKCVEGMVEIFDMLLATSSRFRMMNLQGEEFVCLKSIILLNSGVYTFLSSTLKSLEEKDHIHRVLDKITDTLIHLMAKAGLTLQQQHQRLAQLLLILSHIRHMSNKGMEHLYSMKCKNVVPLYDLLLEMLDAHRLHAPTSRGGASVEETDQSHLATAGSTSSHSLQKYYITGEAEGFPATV
Aromatase (Homo sapiens), sequence (P11511 whole entry, looked up): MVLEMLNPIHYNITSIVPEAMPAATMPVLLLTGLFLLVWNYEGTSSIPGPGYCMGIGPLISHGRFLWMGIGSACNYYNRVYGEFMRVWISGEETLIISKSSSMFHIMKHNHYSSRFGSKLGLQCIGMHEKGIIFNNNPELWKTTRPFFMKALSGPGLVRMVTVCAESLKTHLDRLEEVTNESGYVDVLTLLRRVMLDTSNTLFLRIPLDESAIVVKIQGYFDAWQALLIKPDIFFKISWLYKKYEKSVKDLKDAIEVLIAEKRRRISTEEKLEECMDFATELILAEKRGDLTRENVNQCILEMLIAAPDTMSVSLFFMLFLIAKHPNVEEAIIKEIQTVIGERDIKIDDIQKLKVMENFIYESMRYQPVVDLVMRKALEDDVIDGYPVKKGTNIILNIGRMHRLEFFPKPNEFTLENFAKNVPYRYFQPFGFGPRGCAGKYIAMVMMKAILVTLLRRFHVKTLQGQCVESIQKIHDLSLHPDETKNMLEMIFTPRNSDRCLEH

CCN(CC)CC(=O)Nc1c(C)cccc1C
inactive: [1] | [2] | [3] | [4] | [5] | [6] | [7] | [8] | [9] | [10] | [11]

Cc1cccc(C)c1OCC(C)N (stereo not drawn)
inactive: [1] | [5] | [7] | [9] | [12] | [10] | [13] | [14] | [15] | [11] | Aromatase (Homo sapiens)

CC1=CCC(C(C)C)=CC1
not listed: [3] | [4] | [6] | [8] | [9] | [18] | [19]
inactive: all other assays above

C[C@H](N)[C@H](O)c1cccc(O)c1
not listed: [1] | [3] | [4] | [6] | [8] | [9] | [19]
inactive: all other assays above

Cc1cccc2nccnc12
not listed: [2] | [3] | [4] | [6] | [14] | [18] | [19]
inactive: all other assays above

Cc1cc(Cl)c(C)cc1Cl
inactive: [1] | [2] | [17] | [4] | [5] | [6] | [7] | [10] | [11] | Aromatase (Homo sapiens)

C[C@@H]1O[C@@H](O[C@@H]2[C@@H](O)[C@H](OCCc3ccc(O)c(O)c3)O[C@H](CO[C@@H]3O[C@H](CO)[C@@H](O)[C@H](O)[C@H]3O)[C@H]2OC(=O)/C=C/c2ccc(O)c(O)c2)[C@H](O)[C@H](O)[C@H]1O
inactive: [1] | [17] | [5] | [8] | [9] | [10] | Aromatase (Homo sapiens)

CC(=O)c1ccc2c(c1)Cc1ccccc1-2
inactive: [1] | [16] | [2] | [17] | [5] | [9] | [12] | [10] | [11] | Aromatase (Homo sapiens)
active: [14] 24.4 µM

C#CC(C)N(C)C(=O)Nc1ccc(Cl)cc1 (stereo not drawn)
inactive: [1] | [17] | [4] | [5] | [6] | [7] | [9] | [10] | [11] | Aromatase (Homo sapiens)

CCCC/C=C/C=C\C=O
active: [2] 61.1 µM
not listed: [3] | [8] | [16] | [17] | [18] | [19]
inactive: all other assays above

BrCc1cccc(Oc2ccccc2)c1
inactive: [1] | [17] | [19] | [4] | [6] | [7] | [8] | [9] | [10] | [11] | Aromatase (Homo sapiens)

OC[C@H](Cc1cccc(O)c1)[C@H](CO)Cc1cccc(O)c1
inactive: [1] | [17] | [5] | [7] | [9] | [10] | [11] | Aromatase (Homo sapiens)

CC(C)OC(=O)CCCCC(=O)OC(C)C
inactive: [2] | [17] | [5] | [9] | [10] | [13] | [14] | [15] | [11]

CCCOC(=O)C(C)O (stereo not drawn)
not listed: [1] | [2] | [3] | [7] | Aromatase (Homo sapiens) | [16] | [17] | [18]
inactive: all other assays above

COC(=O)CCc1ccc(OCC(O)CNC(C)C)cc1 (stereo not drawn)
inactive: [1] | [17] | [5] | [7] | [9] | [10] | [11] | Aromatase (Homo sapiens)

CC(=O)/C=C/C1C(C)=CCC(C)C1(C)C (stereo not drawn)
active: [2] 48.6 µM
not listed: [3] | [4] | [6] | [8] | [16] | [18] | [19]
inactive: all other assays above

CCCN1C[C@H](CSC)C[C@@H]2c3cccc4[nH]cc(c34)C[C@H]21
inactive: [1] | [16] | [17] | [9] | [12] | [10] | [13] | [11] | Aromatase (Homo sapiens)

NC(CO)C(=O)NNCc1ccc(O)c(O)c1O (stereo not drawn)
not listed: [2] | [3] | [16] | [18]
inactive: all other assays above

CCCCCCCCC(=O)Cl
not listed: [2] | [3] | [4] | [6] | [16] | [18] | [19]
inactive: all other assays above

CC(C)(C)c1cc(CCC(=O)NN)cc(C(C)(C)C)c1O
inactive: [1] | [17] | [5] | [7] | [9] | [10] | [11] | Aromatase (Homo sapiens)

CCOC(=O)c1ccc(OC(=O)CCCCCN=C(N)N)cc1
active: [14] 14.3 µM
not listed: [3] | [4] | [6] | [16] | [17] | [18] | [19]
inactive: all other assays above

N[C@@H](CCC(=O)Nc1ccc([N+](=O)[O-])cc1)C(=O)O
not listed: [2] | [5] | [18]
inactive: all other assays above

CN(CCOc1ccc(NS(C)(=O)=O)cc1)CCc1ccc(NS(C)(=O)=O)cc1
active: [2] 13.3 µM
not listed: [3] | [4] | [6] | [12] | [16] | [18] | [19]
inactive: all other assays above
